In PubChem BioAssay (NCATS) one finds outcome and Potency data, which are given here for 37 molecules.

Inconclusive results are not listed. A call without a number means that no potency is given here. Active and inactive are the calls of the source. Calls follow the shape of the dose curve; as a rule, active = well fitted curve in the direction sought with a large enough effect; inconclusive = small, poorly fitted or top-dose-only effect, or another doubt; inactive = no such curve, though single readings can be large; an effect the other way counts as inactive or inconclusive.

A short description of one assay: qHTS for compounds that reverse cellular toxicity of Amyloid beta (A-beta) peptide in yeast: LOPAC Validation Assay (AID 720559). The settings on record: yeast expressing A-beta; series mostly up to 46.1 µM. The method, boiled down: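 Yeast cells expressing toxic A-beta were combined with pinned compounds in growth medium and incubated 48 hr at 30 C. Growth was read as absorbance at 600 nm and normalized to DMSO and to an equimolar FeCl3/clioquinol positive control.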
On the technique in general: Quantitative high-throughput screening tests each substance at several concentrations.
As for `O=C(O)CCC(=O)N1CCCC1C(=O)O` (stereo unspecified), the molecule was called inactive.
Still for that read-out and setting: for `O=c1[nH]c2cc(Cl)ccc2c(O)c1-c1ccc(Oc2ccccc2)cc1` the value was “inactive”; for `O=C1OC(=O)C2C3CCC(O3)C12` (stereo unspecified), “inactive”; for `N#Cc1cc([N+](=O)[O-])c2sc(C(N)=O)[n+]([O-])c2c1`, “inactive”.
`CC(C)[C@@H]1CC[C@@H](C)C[C@@H]1P(=O)(c1ccccc1)c1ccccc1`: the call was inactive.
Still for that read-out and setting: the same measure for `COc1ccc2c(c1)c(CC(=O)O)c(C)n2Cc1ccc(Cl)cc1`: “inactive”; for `CC[N+](CC)(CC)CC(=O)Nc1c(C)cccc1C`: “inactive”; for `CC(C)(C)c1ccc(/C=C/C(=O)Nc2ccc3c(c2)OCCO3)cc1`: “inactive”.
Take `O=C(O)c1ccccc1Nc1cccc(OCc2ccc3ccccc3n2)c1`: the molecule was classed as inactive.
In the case of `Cc1ccccc1/C=C/C1=NCCN1`, the call was inactive.
In the case of `O=S(=O)(c1cccc2c(Cl)cccc12)N1CCCNCC1`, the molecule was classed as inactive.
On the same count and under the same terms, the same measure for `Cn1c(=O)c2c(nc(/C=C/c3cccc(Cl)c3)n2C)n(C)c1=O`: “inactive”; for `COC(=O)C(C)(N)Cc1ccc(O)cc1` (stereo unspecified): “inactive”.
On the same count and under the same terms, for `C#CC(N)CCC(=O)O` (stereo unspecified) the value was “inactive”; for `CC(C)(C)NCC(O)COc1cccc2[nH]c(=O)[nH]c12` (stereo unspecified), “inactive”; for `NC(N)=[N+]1CCc2ccccc2C1`, “inactive”.
For the molecule `O=C(O)CCC/C=C\C[C@@H]1[C@@H](/C=C/[C@H](O)C2Cc3ccccc3C2)[C@@H](F)C[C@@H]1O`, the molecule was classed as inactive.
On the same count and under the same terms, for `NC(=O)CC[C@H](N)C(=O)O` the value was “inactive”; for `CCCCCCCCCCCCCCSCC(=O)O`, “inactive”.
For `COc1ccccc1N1CCN(CCCCN2C(=O)c3ccccc3C2=O)CC1`, the molecule was classed as inactive.
Turning to `O=C(O)c1cccnc1C(=O)O`, the call was inactive.
On to `Nc1nc2ccc(Cl)cc2c2nc(-c3ccco3)nn12`, for which the result was inactive.
Consider `O=c1onc2n1-c1cc(Br)ccc1OC2`, for which the call was inactive.
The same measure, in the same setting: the same measure for `[Li+]`: “inactive”; for `C[C@](Cc1ccc(O)c(O)c1)(NN)C(=O)O`: “inactive”; for `CCCCS(=N)(=O)CC[C@H](N)C(=O)O` (stereo partly specified): “inactive”.
Same read-out and setting: the same measure for `Nn1nnc2ccccc21`: “inactive”; for `CSC(=N)N`: “inactive”; for `O=C1NC(=O)c2cc(Nc3ccccc3)c(Nc3ccccc3)cc21`: “inactive”.
As for `C=C(C)C1CC=C(C(=O)O)CC1` (stereo unspecified), the molecule was classed as inactive.
Still for that read-out and setting: the same measure for `NC(=O)CNCCC(c1ccccc1)c1ccccc1`: “inactive”; for `CCCn1c(=O)c2[nH]c(-c3ccc(S(=O)(=O)O)cc3)nc2n(CCC)c1=O`: “inactive”; for `NC(N)=NC(N)=Nc1ccccc1`: “inactive”.
The same measure, in the same setting: for `NC(Cc1cccc(-c2ccccc2CP(=O)(O)O)c1)C(=O)O` (stereo unspecified) the value was “inactive”.
Consider `N=C(N)c1ccccc1`, for which the molecule was called inactive.
Regarding `NCC(O)C1CCCCCCC1` (stereo unspecified), the outcome was inactive.

A further assay is described as follows: qHTS for Activators of Parkin Expression: LOPAC Validation Assay (NLuc Reporter) (AID 720572). The settings on record: Parkin promoter NanoLuc reporter cells, luminescence; series mostly up to 46.1 µM. The gist of the method: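 Neuronal line stably carrying a FLuc/NLuc coincidence reporter under the Parkin promoter, seeded 24 h, then dosed in 7-point series for 24 h at 37 C. NLuc luminescence read after FLuc; normalized to DMSO and positive control (100%).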
As for `O=C(O)CCC(=O)N1CCCC1C(=O)O` (stereo unspecified), the Potency result is “inactive”.
For the molecule `O=c1[nH]c2cc(Cl)ccc2c(O)c1-c1ccc(Oc2ccccc2)cc1`, the Potency result is “inactive”.
Still for that read-out and setting: for `O=C1OC(=O)C2C3CCC(O3)C12` (stereo unspecified) the value was “inactive”; for `N#Cc1cc([N+](=O)[O-])c2sc(C(N)=O)[n+]([O-])c2c1`, “inactive”; for `CC(C)[C@@H]1CC[C@@H](C)C[C@@H]1P(=O)(c1ccccc1)c1ccccc1`, “inactive”.
Same read-out and setting: for `CC[N+](CC)(CC)CC(=O)Nc1c(C)cccc1C` the value was “inactive”; for `CC(C)(C)c1ccc(/C=C/C(=O)Nc2ccc3c(c2)OCCO3)cc1`, “inactive”; for `O=C(O)c1ccccc1Nc1cccc(OCc2ccc3ccccc3n2)c1`, “inactive”.
For `Cc1ccccc1/C=C/C1=NCCN1`, the Potency result was “inactive”.
As to `O=S(=O)(c1cccc2c(Cl)cccc12)N1CCCNCC1`, the Potency result is “inactive”.
For `Cn1c(=O)c2c(nc(/C=C/c3cccc(Cl)c3)n2C)n(C)c1=O`, the Potency result is “inactive”.
As to `COC(=O)C(C)(N)Cc1ccc(O)cc1` (stereo unspecified), the Potency result is “inactive”.
On the same count and under the same terms, for `C#CC(N)CCC(=O)O` (stereo unspecified) the value was “inactive”.
Same read-out and setting: for `CC(C)(C)NCC(O)COc1cccc2[nH]c(=O)[nH]c12` (stereo unspecified) the value was “inactive”.
As for `NC(N)=[N+]1CCc2ccccc2C1`, the Potency result is “inactive”.
The same measure, in the same setting: the same measure for `NC(=O)CC[C@H](N)C(=O)O`: “inactive”; for `CCCCCCCCCCCCCCSCC(=O)O`: “inactive”; for `COc1ccccc1N1CCN(CCCCN2C(=O)c3ccccc3C2=O)CC1`: “inactive”.
In the case of `O=C(O)c1cccnc1C(=O)O`, the Potency entry is “inactive”.
On the same count and under the same terms, the same measure for `Nc1nc2ccc(Cl)cc2c2nc(-c3ccco3)nn12`: “inactive”; for `O=c1onc2n1-c1cc(Br)ccc1OC2`: “inactive”; for `C=C1C[C@@]23CC[C@H]4[C@@](C)(CCC[C@@]4(C)C(=O)OC4OC(CO)C(O)C(O)C4O)[C@@H]2CC[C@]1(OC1OC(CO)C(O)C(O)C1OC1OC(CO)C(O)C(O)C1O)C3` (stereo partly specified): “inactive”.
The same measure, in the same setting: the same measure for `[Li+]`: “inactive”; for `C[C@](Cc1ccc(O)c(O)c1)(NN)C(=O)O`: “inactive”.
Still for that read-out and setting: the same measure for `CCCCS(=N)(=O)CC[C@H](N)C(=O)O` (stereo partly specified): “inactive”; for `Nn1nnc2ccccc21`: “inactive”; for `CSC(=N)N`: “inactive”.
For the molecule `O=C1NC(=O)c2cc(Nc3ccccc3)c(Nc3ccccc3)cc21`, the Potency entry is “inactive”.
Take `C=C(C)C1CC=C(C(=O)O)CC1` (stereo unspecified): the Potency entry was “inactive”.
Same read-out and setting: the same measure for `NC(=O)CNCCC(c1ccccc1)c1ccccc1`: “inactive”.
Still for that read-out and setting: the same measure for `CCCn1c(=O)c2[nH]c(-c3ccc(S(=O)(=O)O)cc3)nc2n(CCC)c1=O`: “inactive”; for `NC(N)=NC(N)=Nc1ccccc1`: “inactive”; for `NC(Cc1cccc(-c2ccccc2CP(=O)(O)O)c1)C(=O)O` (stereo unspecified): “inactive”.
Still for that read-out and setting: for `N=C(N)c1ccccc1` the value was “inactive”; for `NCC(O)C1CCCCCCC1` (stereo unspecified), “inactive”.
